# Most compounds without a hit are left out; they make up all but 27% or so of the library.
# Cav32 inh – human Cav3.2 channel inhibition, primary screen | Cav3.2-expressing cells, Fluo-4 calcium fluorescence FDSS; stronger effect = lower value | B-score at 10 µM | AID 449739 | 4% of 100,000 active | O95180;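 active means single-dose well whose peak fluorescence ratio is a statistical outlier from its plate by either plate-standardised score or position-corrected B-score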
# CYP2C9 inh – inhibitors of human CYP2C9. CYP2C9 Supersomes, luciferin-H conversion, luminescence. inhibition, % at 5 µM. 20% of 96,000 active. AID 777;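 active means blocking of liver enzyme CYP2C9 beyond about 50% at 5 µM, limit read from the data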
# Target sequence (P11712 whole entry, looked up): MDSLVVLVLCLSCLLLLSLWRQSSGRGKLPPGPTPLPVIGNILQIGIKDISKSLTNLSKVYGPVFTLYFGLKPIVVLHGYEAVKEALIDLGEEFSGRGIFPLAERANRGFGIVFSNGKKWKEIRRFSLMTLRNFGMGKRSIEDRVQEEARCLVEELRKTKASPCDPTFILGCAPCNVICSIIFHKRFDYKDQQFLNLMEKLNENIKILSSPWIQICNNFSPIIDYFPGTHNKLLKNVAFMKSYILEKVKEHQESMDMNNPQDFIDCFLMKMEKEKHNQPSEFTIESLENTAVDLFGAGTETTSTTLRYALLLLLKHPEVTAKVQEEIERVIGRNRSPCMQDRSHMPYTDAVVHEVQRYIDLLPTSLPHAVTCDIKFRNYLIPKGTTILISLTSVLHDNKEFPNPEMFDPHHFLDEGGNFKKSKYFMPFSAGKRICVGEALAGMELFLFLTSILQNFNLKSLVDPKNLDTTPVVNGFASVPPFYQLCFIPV
# CYP2C9 act – increases human cytochrome P450 2C9 activity. P11712. recombinant CYP2C9, luciferin-H conversion, luminescence; stronger effect = higher value; factor 1 = untreated enzyme, 0 = blocked. activation factor at 5 µM. 1.4% of 96,000 active. AID 1024;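 active means activation factor of 2 or more for CYP2C9 at a 5 µM dose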;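 further: 0 = sulfaphenazole-blocked wells and 1 = vehicle-only wells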
# CYP2C19 activ – activators of human cytochrome P450 2C19 | P33261 | recombinant CYP2C19, luciferin-H EGE luminescence; stronger effect = higher value; 0 = fully inhibited enzyme, 1 = untreated enzyme | activation factor at 5 µM | 96,000 tested, under 10 active;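 active means activation factor of at least 2 at 5 µM in the primary screen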;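 further: 0 = wells with 2.5 mM tranylcypromine and 1 = vehicle-only wells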
# CYP2C19 inhib – inhibitors of human CYP2C19. P33261. AID 778. inhibition, % at 5 µM. CYP2C19 Supersomes, luciferin-H EGE luminescence, 30 min. 21% of 96,000 active;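 active means CYP2C19 inhibition above a set limit at 5 µM in the primary screen, cut at about 50% in these data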;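 further: plate controls were negative control wells for no effect and 2.5 mM tranylcypromine positive control for full effect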
# * = called active by the depositor; . = no result shown.
SMILES,Cav32 inh,CYP2C9 inh,CYP2C9 act,CYP2C19 activ,CYP2C19 inhib
CC1(c2nnc(-c3ccncc3)o2)CC(c2ccc([N+](=O)[O-])cc2)=NO1 (stereo not drawn),0.77,.,.,.,.
CCn1cc(Br)c(C(=O)Nc2ccc(C(=O)OC(C)C)cc2)n1,-1.2,14,0.9,0.3,75*
Cc1noc(C(=O)Nc2c(C)n(C)n(-c3ccccc3)c2=O)c1Cl,-0.85,.,.,.,.
COc1cccc(-n2c(SCC(=O)NCCC3=CCCCC3)nc3n[nH]c(C)c3c2=N)c1,-1.6,27,0.7,0.5,48
Nc1ccc(-c2ccc(N)cc2C(F)(F)F)c(C(F)(F)F)c1,.,60*,0.4,0.2,79*
Cn1nnnc1SCC(=O)N1c2ccccc2Sc2ccc(Cl)cc21,.,36,0.6,0.3,75*
COc1cccc(Cn2nnc(C(=O)Nc3ccc(C)cc3)c2N)c1,-0.68,-108,2.1*,0.8,25
O=C(C1CCN(c2nnc(-n3cccc3)s2)CC1)N1CCN(Cc2ccc3c(c2)OCO3)CC1,-0.47,2,1,0.8,25
C=C1C(=O)C=C[C@]2(C)C[C@@H]3OC(=O)[C@](C)(O)[C@H]3C[C@@H]12,0.96,.,.,.,.
COC(=O)CN1C(=O)S/C(=C/c2ccc(N3CCCCC3)o2)C1=O,-7.9*,8,0.9,0.7,27
CC1(C)C(C=C(Cl)Cl)C1C(=O)N1CCN(c2ccccc2)CC1 (stereo not drawn),-4.9*,26,0.7,0.5,46
O=C(C1CCN(S(=O)(=O)c2ccc3c(c2)OCCO3)CC1)N1CCc2ccccc21,0.48,-12,1.1,0.9,8
CCCCN(C)C(=O)c1cc2cc3ccc(OC)cc3nc2s1,-0.016,53*,0.5,0.4,56*
CCCNC(=O)C1(CC2CC(c3ccccc3)=NO2)CCN(C(=O)Cc2ccc(F)cc2)CC1 (stereo not drawn),0.32,.,.,.,.
CC(NC(=O)NC1CCCCC1)C(c1cccs1)N1CCOCC1 (stereo not drawn),0.088,.,.,.,.
CC(C)SCc1nc2ccccc2[nH]1,.,-8,1.1,0.6,39
Cc1ccc2c(c1)c(-c1ccccc1)nc1nncn12,2.4,3,1,0.8,16
COc1cccc(C(=O)Nc2ncc3c(n2)CC(C)(C)CC3=O)c1,-0.45,8,0.9,1,3
CCS(=O)(=O)c1ccc(O)c(N2C(=O)C3C4C=CC(C4)C3C2=O)c1 (stereo not drawn),0.14,-4,1,1,-3
O=C(CCN1C(=O)C2CC=C(Cl)CC2C1=O)NCc1ccccc1 (stereo not drawn),0.0087,.,.,.,.
CC(C)CCNC(=O)C1CCCN1C(=O)NC1CCCCC1 (stereo not drawn),0.15,.,.,.,.
Cc1nnc(SCc2c(Cl)cccc2Cl)s1,-0.39,6,0.9,0.4,59*
CCOc1ccc(S(=O)(=O)N(CC(=O)Nc2cc(C)on2)Cc2ccccc2Cl)cc1,-2.8,82*,0.2,0.3,71*
O=C(c1ccc2c(c1)OCO2)N1CCN=C1SCc1cccnc1,0.44,67*,0.3,0.2,76*
COCCCn1c(SCC(=O)Nc2nc3ccccc3s2)nnc1-c1ccoc1C,-0.88,.,.,.,.
SMILES,Cav32 inh,CYP2C9 inh,CYP2C9 act,CYP2C19 activ,CYP2C19 inhib
O=C(NCCc1ccccc1)c1cnc2ccccn2c1=O,1.1,21,0.8,0.5,55*
CC1CCCCN1C(=O)COC(=O)c1n[nH]c2ccccc12 (stereo not drawn),0.39,8,0.9,0.7,31
CSc1oc(-c2ccco2)nc1S(=O)(=O)c1ccc(Br)cc1,-1.8,28,0.7,0.7,26
CCCOc1ccccc1NC(=O)/C=C/C(N)=O,-1,-14,1.1,1,2
Cc1ccccc1-c1nnn(CC(=O)NCc2ccc3c(c2)OCO3)n1,-0.59,82*,0.2,0.5,47
CNC(=O)CSc1nnc(COc2ccc(Cl)cc2)n1CCOC,-1.1,22,0.8,0.9,8
COCC(C)n1c(SCC(=O)NCCC2=CCCCC2)nc2ccccc2c1=O (stereo not drawn),-4,87*,0.1,0.2,84*
COc1ccc2nc(SCC(=O)c3ccco3)[nH]c2c1,.,12,0.9,0.8,15
O=C(NCc1ccccn1)C1Nc2ccc(C(F)(F)F)cc2C2C=CCC12 (stereo not drawn),0.0044,.,.,.,.
C/C(=N\NC(=O)CC1N=C(Cc2ccccc2)NNC1=O)c1ccc(Cl)cc1Cl (stereo not drawn),-4.7*,24,0.8,0.8,19
Cc1cc2nnc(SC3CCOC3=O)n2c2ccccc12 (stereo not drawn),1.4,-108,2.1*,1,-1
c1coc(CNc2c3c(nc4ncnn24)CCC3)c1,0.88,88*,0.1,1.1,-7
CCn1c(CC(=O)Nc2cccc(Cl)c2Cl)nnc1SCCOc1ccc(OC)cc1,-0.029,7,0.9,0.8,23
CCCc1cc(=O)[nH]c(SCC(=O)N2CCC(C(=O)OCC)CC2)n1,0.41,26,0.7,0.8,22
O=C(Nc1ccc(-c2nc3ccccc3o2)cc1)c1ccc(N2C(=O)C3C4C=CC(C4)C3C2=O)cc1 (stereo not drawn),0.8,7,0.9,1.2,-19
O=C(COC(=O)c1cc(S(=O)(=O)NCc2ccccc2)ccc1O)NCc1ccccc1,-1.8,46,0.5,0.9,8
Cc1nn(-c2ccccc2)c2c1C1(C(=O)N(C(C)C)c3ccccc31)C(C#N)=C(N)O2 (stereo not drawn),-2.1,46,0.5,0.5,48
CC(C)(C)C1CCc2c(C(=O)N/N=C/c3cccs3)csc2C1 (stereo not drawn),-2.4,63*,0.4,0.7,35
O=S(=O)(NC1CC1)c1cccc(S(=O)(=O)N2CCCC2)c1,-0.72,5,0.9,0.2,82*
O/N=C(\c1ccc(Cl)cc1)c1cc2ccccc2o1,.,36,0.6,0.9,15
C=CCSC1=C(C#N)C(c2ccc(C(C)C)cc2)CC(=O)N1 (stereo not drawn),-3.5*,82*,0.2,0.3,74*
COC(=O)c1sc(NC(=O)Cc2cccs2)nc1C,0.46,57*,0.4,0.6,43
COc1ccc2c(c1OC)C(=O)N1c3ccccc3C(=O)N(c3ccc(F)cc3)C21 (stereo not drawn),-1.8,0,1,1,0
CCOC(=O)Cn1c(=NC(=O)CSC(C)=O)sc2cc(F)ccc21,-7.5*,16,0.8,0.7,35
O=C1c2[nH]nc(-c3ccccc3O)c2C(c2ccccc2F)N1Cc1ccco1 (stereo not drawn),-3.9,95*,0.1,0.1,85*

# Screening data (PubChem BioAssay)
